Experimental data from the antibiotic and cytotoxicity screens of Wong et al. (2023).
The whole screen tested about 39,000 compounds, of which about 3,300 (8.5%) were called active. The full list was thinned out, with actives kept by preference.

Tested on: HepG2
Assay: cytotoxicity call (relative viability < 0.9)
Conditions: 10 µM

SMILES | cytotoxicity call
COC(=O)C1=C(C)NC(C)=C(C(=O)OC(C)(C)CN(C)CCC(c2ccccc2)c2ccccc2)[C@@H]1c1cccc([N+](=O)[O-])c1 | inactive
C[C@@H]1CCCCO[C@H](CN(C)Cc2ccccc2)[C@@H](C)CN([C@H](C)CO)C(=O)c2cc(NS(=O)(=O)c3ccc(Cl)cc3)ccc2O1 | inactive
COc1ccc(CN(C)C[C@H]2OCCCC[C@@H](C)Oc3ccc(NC(=O)Nc4ccc(F)cc4)cc3C(=O)N([C@H](C)CO)C[C@@H]2C)cc1 | inactive
C[C@@H]1CN([C@H](C)CO)C(=O)c2cccc(NC(=O)c3ccc(-c4nccs4)cc3)c2O[C@H]1CN(C)Cc1ccc(Cl)c(Cl)c1 | inactive
C[C@@H]1CCCCO[C@H](CN(C)C(=O)Nc2cccc3ccccc23)[C@@H](C)CN([C@@H](C)CO)C(=O)c2cc(NS(=O)(=O)c3ccccc3)ccc2O1 | inactive
COCCOC(=O)N1C(=O)[C@@]2(c3cc(C#CC4=CCCCC4)ccc31)[C@H](c1ccccc1OCCO)N1[C@H](c3ccccc3)[C@H](c3ccccc3)OC(=O)[C@H]1[C@@H]2C(=O)N1CCCCCCC1 | inactive
NCCCC[C@@H]1NC(=O)[C@H]2C[C@@H](C(=O)NCc3ccc(F)cc3)[C@@H](c3cccc(OCCO)c3)N2C1=O | inactive
C[C@@H]1CN([C@@H](C)CO)C(=O)c2cccc(NC(=O)c3ccncc3)c2O[C@@H]1CN(C)S(=O)(=O)c1ccccc1 | active
C[C@@H]1CN([C@H](C)CO)C(=O)c2cc(NC(=O)CCCCCC(=O)Nc3ccccc3N)ccc2O[C@@H]1CN(C)Cc1ccc(C(F)(F)F)cc1 | inactive
C[C@@H]1CCCCO[C@@H](CN(C)C(=O)c2ccccc2)[C@@H](C)CN([C@H](C)CO)C(=O)c2cc(NC(=O)CCC(F)(F)F)ccc2O1 | inactive
C[C@@H]1CCCCO[C@H](CN(C)S(=O)(=O)c2ccc(Cl)cc2)[C@@H](C)CN([C@@H](C)CO)C(=O)c2cc(NC(=O)C3CCCCC3)ccc2O1 | inactive
C[C@@H]1CCCCO[C@H](CN(C)C(=O)Nc2ccc(C(F)(F)F)cc2)[C@H](C)CN([C@H](C)CO)C(=O)c2cc(NC(=O)Nc3ccc(C(F)(F)F)cc3)ccc2O1 | inactive
C[C@@H]1CCCCO[C@H](CN(C)C(=O)C2CCCCC2)[C@H](C)CN([C@@H](C)CO)C(=O)c2cc(NC(=O)NC3CCCCC3)ccc2O1 | active
C[C@H]1CN([C@@H](C)CO)C(=O)c2cccc(NC(=O)C3CCCCC3)c2O[C@H]1CN(C)S(=O)(=O)c1cn(C)cn1 | inactive
C[C@H](CO)N1C[C@H](C)[C@@H](CN(C)Cc2ccc(Oc3ccccc3)cc2)Oc2c(NC(=O)CCCCCC(=O)Nc3ccccc3N)cccc2C1=O | inactive
C[C@H]1CN([C@@H](C)CO)C(=O)Cc2cc(NC(=O)Cc3cn(C)c4ccccc34)ccc2O[C@@H]1CN(C)Cc1ccc(C(=O)Nc2ccccc2N)cc1 | inactive
NC[C@H]1OB(O)c2c(OCCCO)cccc21 | inactive
Cc1ccc2nc(-c3ccco3)[nH]c2c1 | inactive
C[C@@H]1CCCCO[C@H](CN(C)C(=O)Cc2ccccc2)[C@H](C)CN([C@H](C)CO)C(=O)c2cc(NS(=O)(=O)c3ccc(F)cc3)ccc2O1 | inactive
COc1ccc(CN(C)C[C@@H]2OCCCC[C@H](C)Oc3ccc(NC(=O)Nc4ccccc4)cc3C(=O)N([C@H](C)CO)C[C@H]2C)cc1 | inactive
C[C@@H]1CN([C@@H](C)CO)C(=O)Cc2cc(NC(=O)CCCN(C)C)ccc2O[C@@H]1CN(C)Cc1ccc(Oc2ccccc2)cc1 | active
Cc1ccc(S(=O)(=O)N(C)C[C@H]2Oc3ccc(NC(=O)Nc4ccc(C(F)(F)F)cc4)cc3CC(=O)N([C@@H](C)CO)C[C@H]2C)cc1 | active
C[C@H]1CN([C@@H](C)CO)C(=O)c2cccc(NC(=O)Nc3ccccc3)c2O[C@@H]1CN(C)Cc1ccc(C(F)(F)F)cc1 | inactive
C[C@@H]1CN([C@@H](C)CO)C(=O)c2cccc(NC(=O)c3ccncc3)c2O[C@@H]1CN(C)S(=O)(=O)c1cccs1 | active
Cc1ccc(S(=O)(=O)N(C)C[C@@H]2OCCCC[C@H](C)Oc3ccc(NC(=O)CCC(F)(F)F)cc3C(=O)N([C@H](C)CO)C[C@@H]2C)cc1 | inactive
C[C@@H]1CCCCO[C@H](CN(C)C(=O)Nc2ccc3c(c2)OCO3)[C@H](C)CN([C@@H](C)CO)C(=O)c2cc(NC(=O)CCC(F)(F)F)ccc2O1 | inactive

SMILES | cytotoxicity call
C[C@@H]1CN([C@@H](C)CO)C(=O)c2cc(NC(=O)CCCN(C)C)ccc2O[C@H]1CN(C)S(=O)(=O)c1cccs1 | inactive
C[C@@H]1CN([C@H](C)CO)C(=O)Cc2cc(NC(=O)NC3CCCCC3)ccc2O[C@@H]1CN(C)Cc1ccc(Oc2ccccc2)cc1 | active
Cc1noc(C)c1S(=O)(=O)Nc1ccc2c(c1)C(=O)N([C@H](C)CO)C[C@H](C)[C@@H](CN(C)C(=O)Nc1cccc3ccccc13)OCCCC[C@@H](C)O2 | inactive
C[C@@H]1CN([C@@H](C)CO)C(=O)Cc2cc(NC(=O)Nc3ccc(F)cc3)ccc2O[C@H]1CN(C)C(=O)Nc1ccc(C(F)(F)F)cc1 | inactive
Cc1noc(C)c1S(=O)(=O)N(C)C[C@@H]1OCCCC[C@H](C)Oc2ccc(NS(C)(=O)=O)cc2C(=O)N([C@@H](C)CO)C[C@H]1C | inactive
COc1ccc(NC(=O)Nc2ccc3c(c2)C(=O)N([C@@H](C)CO)C[C@H](C)[C@H](CN(C)S(C)(=O)=O)O3)cc1 | active
C[C@H](CO)N1C[C@H](C)[C@H](CN(C)Cc2ccc(Oc3ccccc3)cc2)Oc2c(NS(=O)(=O)c3cccs3)cccc2C1=O | inactive
C[C@@H]1CN([C@H](C)CO)C(=O)CCCn2cc(nn2)CO[C@H]1CN(C)S(=O)(=O)c1ccc2c(c1)OCCCO2 | inactive
O=[N+]([O-])c1ccc(/C=C/CN(C/C=C/c2ccc([N+](=O)[O-])cc2)CCCCNS(=O)(=O)c2cccc3cnccc23)cc1 | inactive
C[C@@H]1CCCCO[C@@H](CN(C)C(=O)NC2CCCCC2)[C@H](C)CN([C@H](C)CO)C(=O)c2cc(NS(=O)(=O)c3ccc(Cl)cc3)ccc2O1 | inactive
O=C(C[C@H]1CC[C@H]2[C@@H](COC[C@@H](O)CN2C(=O)Nc2ccc(F)cc2)O1)NCCCN1CCOCC1 | inactive
COc1ccc2c(O[C@H]3CCCC[C@@H]3OC)nccc2c1-n1ccnc1-c1c[nH]c2c(N)c(F)cc(C#N)c12 | active
Cc1noc(C)c1NC(=O)N(C)C[C@H]1OCCCC[C@H](C)Oc2ccc(NC(=O)CCC(F)(F)F)cc2C(=O)N([C@@H](C)CO)C[C@H]1C | inactive
C[C@@H]1CCCCO[C@H](CN(C)Cc2ccc(Cl)c(Cl)c2)[C@@H](C)CN([C@H](C)CO)C(=O)c2cc(NC(=O)CCC(F)(F)F)ccc2O1 | inactive
O=C(Nc1ccccc1)c1ccccc1 | inactive
Nc1ncnc2c1ncn2[C@H]1O[C@@H](CO)[C@H](O)[C@@H]1O | inactive
C/C(=C\C(=O)OCCCCCCCCC(=O)O)C[C@@H]1OC[C@H](C[C@@H]2O[C@H]2[C@@H](C)[C@H](C)O)[C@@H](O)[C@H]1O | inactive
C[C@@H]1CN([C@@H](C)CO)C(=O)c2cc(NC(=O)c3ccncc3)ccc2O[C@@H](C)CCCCO[C@@H]1CN(C)S(C)(=O)=O | inactive
COc1ccc(NC(=O)Nc2ccc3c(c2)C(=O)N([C@H](C)CO)C[C@H](C)[C@@H](CN(C)Cc2ccc(Cl)c(Cl)c2)O3)cc1 | inactive
O=c1nc[nH]c2c1ncn2[C@@H]1C[C@@H](O)[C@H](CO)O1 | inactive
C[C@H]1CN([C@@H](C)CO)C(=O)c2c(c3ccccc3n2C)-c2ccccc2CO[C@H]1CN(C)C(=O)Nc1ccc(-c2ccccc2)cc1 | active
C[C@@H]1CN([C@H](C)CO)C(=O)c2cc(C3=CCCC3)cnc2O[C@@H]1CN(C)C(=O)Nc1ccc(C(F)(F)F)cc1 | active
C[C@@H]1CN([C@H](C)CO)C(=O)c2cc(NS(=O)(=O)c3ccc(Cl)cc3)ccc2O[C@@H](C)CCCCO[C@@H]1CN(C)C(=O)c1ccncc1 | inactive
N=C(N)NCCCCN.O=S(=O)(O)O | inactive
CCNC(=O)C[C@H]1CC[C@@H](NC(=O)C2CC2)[C@@H](CO)O1 | inactive
CN(C)CCCNC(=O)C[C@@H]1CC[C@H]2[C@@H](COc3ccc(NS(C)(=O)=O)cc3C(=O)N2C)O1 | inactive

SMILES | cytotoxicity call
C[C@H]1CN([C@@H](C)CO)C(=O)c2cccc(NC(=O)CCCCCC(=O)Nc3ccccc3N)c2O[C@@H]1CN(C)C(=O)Nc1ccc(F)cc1 | inactive
C[C@H]1CCCCO[C@@H](CN(C)S(=O)(=O)c2cccs2)[C@@H](C)CN([C@@H](C)CO)C(=O)c2cc(NS(=O)(=O)c3ccc(Cl)cc3)ccc2O1 | inactive
C[C@@H]1CN([C@@H](C)CO)C(=O)c2cccc(NC(=O)C3CCCCC3)c2O[C@H]1CN(C)Cc1ccc(Oc2ccccc2)cc1 | inactive
CCS(=O)(=O)N1CC[C@]2(CC1)CN([C@@H](CO)c1c2c2ccc(cc2n1C)OC)S(=O)(=O)c1ccccc1 | inactive
CC(C)C[C@H](N)C(=O)O | inactive
C[C@@H]1CCCCO[C@@H](CN(C)CC2CCCCC2)[C@@H](C)CN([C@H](C)CO)C(=O)c2cc(NS(=O)(=O)c3ccc(F)cc3)ccc2O1 | active
C[C@@H]1CN([C@H](C)CO)S(=O)(=O)c2ccc(C#Cc3ccncc3)cc2O[C@@H]1CN(C)C(=O)C1CCCCC1 | active
C[C@@H]1CCCCO[C@@H](CN(C)Cc2ccc(Cl)c(Cl)c2)[C@H](C)CN([C@@H](C)CO)C(=O)c2cc(NC(=O)Nc3cccc4ccccc34)ccc2O1 | inactive
COc1ccc(S(=O)(=O)Nc2ccc3c(c2)CC(=O)N([C@@H](C)CO)C[C@H](C)[C@H](CN(C)Cc2ccc(-c4ccccc4)cc2)O3)cc1 | active
C[C@@H]1CCCCO[C@H](CN(C)Cc2ccc(C(=O)O)cc2)[C@H](C)CN([C@H](C)CO)C(=O)c2cc(NS(=O)(=O)c3ccc(Cl)cc3)ccc2O1 | inactive
C[C@@H]1CCCCO[C@H](CN(C)Cc2ccc(C(F)(F)F)cc2)[C@H](C)CN([C@H](C)CO)C(=O)c2cc(NS(=O)(=O)c3cccs3)ccc2O1 | active
Cc1c2oc3c(C)ccc(C(=O)N[C@@H]4C(=O)N[C@H](C(C)C)C(=O)N5CCC[C@H]5C(=O)N(C)CC(=O)N(C)[C@@H](C(C)C)C(=O)O[C@@H]4C)c3nc-2c(C(=O)N[C@@H]2C(=O)N[C@H](C(C)C)C(=O)N3CCC[C@H]3C(=O)N(C)CC(=O)N(C)[C@@H](C(C)C)C(=O)O[C@@H]2C)c(N)c1=O | active
C[C@H]1CN([C@@H](C)CO)C(=O)c2cc(-c3cncnc3)cnc2O[C@H]1CN(C)C(=O)CN1CCOCC1 | inactive
C[C@H](CO)N1C[C@H](C)[C@@H](CN(C)S(=O)(=O)c2ccccc2)OCCCC[C@H](C)Oc2ccc(NC(=O)NC3CCCCC3)cc2C1=O | inactive
C[C@H](CO)N1C[C@H](C)[C@@H](CN(C)Cc2ccc(F)cc2)Oc2cc(C#CC3CC3)ccc2S1(=O)=O | inactive
COc1ccc(S(=O)(=O)N(C)C[C@@H]2OCCCC[C@H](C)Oc3ccc(NS(=O)(=O)c4ccc(Cl)cc4)cc3C(=O)N([C@H](C)CO)C[C@@H]2C)cc1 | active
C[C@@H]1CN([C@@H](C)CO)C(=O)Cc2cc(NC(=O)Nc3ccc(C(F)(F)F)cc3)ccc2O[C@H]1CN(C)Cc1ccc(-c2ccccc2)cc1 | active
CCS(=O)(=O)N1C[C@]2(CCN(CC2)C(=O)Nc2c(noc2C)C)c2c(n(c3cc(ccc23)OC)C)[C@@H]1CO | inactive
C[C@@H]1CN([C@H](C)CO)C(=O)c2cc(NC(=O)Nc3ccc4c(c3)OCO4)ccc2O[C@@H](C)CCCCO[C@@H]1CN(C)Cc1ccc2c(c1)OCO2 | active
C[C@H](CO)N1C[C@H](C)[C@H](CN(C)C(=O)Nc2ccc3c(c2)OCO3)Oc2ccc(N(C)C)cc2CC1=O | inactive
C[C@@H]1CN([C@H](C)CO)S(=O)(=O)c2ccc(C#CCC3CCCC3)cc2O[C@@H]1CN(C)C(=O)c1cnccn1 | inactive
C=CC[C@@H](CC(=O)N(CCO)Cc1ccccc1)C(=O)NC[C@@H](OC(=O)[C@@H](CC=C)Cc1ccc(F)cc1)c1ccccc1 | inactive
Cc1n[nH]c(NCc2ccco2)nc1=O | inactive
COC(=O)C1=C(C#N)NC(C)=C(C(=O)OC(C)C)C1c1cccc([N+](=O)[O-])c1 (configuration not stated) | active
C[C@H]1CN([C@@H](C)CO)C(=O)c2cccc(NC(=O)c3cnccn3)c2O[C@@H]1CN(C)S(=O)(=O)c1ccc(Cl)cc1 | inactive
